# Hit rate of the full screen: of about 64,000 compounds, about 2,200 (3.4%) were called active.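 How the source made its calls: active means calcium fluorescence response, raw or row-and-column corrected B-score, differing from the plate sample mean either way at a set confidence level, mostly lower; inactive means the rest.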 What follows is part of a selection rich in actives, with near analogues and random picks from the rest.
# Target: Muscarinic acetylcholine receptor M1 (Rattus norvegicus) (UniProt P08482)
# Assay: antagonists of rat M1 muscarinic receptor (AID 628)
# Conditions: CHO-M1 cells, Fluo-4 calcium, ACh EC80 antagonist mode; at 10 µM; hits give low values
# Chain of Muscarinic acetylcholine receptor M1 (Rattus norvegicus) (P08482 whole entry, looked up): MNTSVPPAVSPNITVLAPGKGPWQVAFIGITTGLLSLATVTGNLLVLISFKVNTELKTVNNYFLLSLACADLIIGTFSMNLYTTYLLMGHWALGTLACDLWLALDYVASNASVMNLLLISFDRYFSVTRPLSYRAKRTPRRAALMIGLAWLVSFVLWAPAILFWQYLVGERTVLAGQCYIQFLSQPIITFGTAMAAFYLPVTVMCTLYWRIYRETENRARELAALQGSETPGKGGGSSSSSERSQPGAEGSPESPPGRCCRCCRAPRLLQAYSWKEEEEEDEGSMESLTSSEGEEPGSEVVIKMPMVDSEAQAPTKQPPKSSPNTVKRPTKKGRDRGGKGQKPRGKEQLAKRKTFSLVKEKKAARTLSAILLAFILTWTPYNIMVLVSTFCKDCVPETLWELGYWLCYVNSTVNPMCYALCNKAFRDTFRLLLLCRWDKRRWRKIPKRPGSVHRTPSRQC
row,SMILES,B-score
1,O=C(c1ccc(-n2cnnn2)cc1)N1CCN(C(c2ccccc2)c2ccccc2)CC1,-10.9 (active)
2,CCOC(=O)c1cccc(NC(=O)CN(c2ccc(C)cc2)S(=O)(=O)c2c(C)noc2C)c1,-0.345 (inactive)
3,CCCCOC(=O)c1[nH]c(C)c(C(=O)OC)c1C,1.78 (active)
4,Cc1cc(=O)oc(C)c1C(=O)NCc1ccc(F)cc1,-0.775 (inactive)
5,COCCNC(=O)C(C#N)c1nc2ccccc2nc1N1CCN(Cc2ccc3c(c2)OCO3)CC1 (stereo not given),0.357 (inactive)
6,COc1ccccc1N1CCN(C(=O)c2cn(-c3ccccc3)nc2-c2cccnc2)CC1,1.85 (active)
7,O=C(COC(=O)c1ccc2c(c1)OCCO2)NCc1ccccc1,0.116 (inactive)
8,CC(C)OCCCNC(=O)C1CC(=O)N(C2CCCCCCC2)C1 (stereo not given),-0.0238 (inactive)
9,CC1CN(c2cc(=O)n(Cc3ccc(F)cc3)c(=O)[nH]2)CC(C)O1 (stereo not given),-0.0281 (inactive)
10,Cc1ccc(-c2ccc(=O)n(CC(=O)NCCCN3CCCCC3)n2)cc1,-0.074 (inactive)
11,COc1ccccc1OCCC(=O)OCC(=O)NC(=O)NC(C)(C)C,-0.989 (inactive)
12,Cc1nc2c(-c3ccc(F)cc3)c(C)nn2c(C)c1CCC(=O)N1CCN(c2ccccn2)CC1,-2.78 (active)
13,CCOc1ccc(C2C(C(=O)NC)=C(C)Nc3nc4ccccc4n32)cc1OC (stereo not given),-3.24 (active)
14,O=C(CCN1C(=O)COc2ccccc21)NCCCN1CCN(c2ccc(F)cc2)CC1,-2.15 (active)
15,COc1ccc(Br)cc1/C=N/n1c(C)nnc1C,0.304 (inactive)
16,CCCCN(C)C(=O)c1ccc2c(c1)N(CC)C(=O)c1ccccc1S2(=O)=O,-2.44 (active)
17,COc1cc(C2C(C#N)=C(C)NC3=C2C(=O)CC(C)(C)C3)ccc1O (stereo not given),0.109 (inactive)
18,CC1Cc2nc(SCC(=O)Nc3ccccc3F)n(C)c(=O)c2S1 (stereo not given),-0.851 (inactive)
19,CC(C)Oc1ccc(C(=O)Nc2cc(=O)n(C)c(=O)n2C)cc1,-0.0919 (inactive)
20,CCCCCOC(=O)NCCOC(=O)Nc1ccc(C(=O)OCC)cc1,-2.48 (active)

row,SMILES,B-score
1,COc1ccc(S(=O)(=O)NC(CC(=O)NCc2ccccc2OC)c2ccco2)cc1 (stereo not given),-0.297 (inactive)
2,Cc1cc(NC(=O)COc2ccc(Cl)cc2Cl)n(CCC#N)n1,-0.163 (inactive)
3,Cc1cccc2cc(CN(Cc3ccc4c(c3)OCO4)Cc3nnnn3C3CCCC3)c(=O)[nH]c12,-0.601 (inactive)
4,COc1cccc(-n2cc(C(=O)O)c3ccccc3c2=O)c1,1.31 (inactive)
5,Cc1c(C(=O)Nc2ccccc2Cl)oc2ccc(S(=O)(=O)N3CCC4(CC3)OCCO4)cc12,2.7 (active)
6,O=C(Nc1ccccc1F)C1C2C=CC3(O2)C1C(=O)N(c1cccnc1)C3C(=O)NC1CCCCC1 (stereo not given),0.728 (inactive)
7,Cc1ccc2cc3cc(C(=O)N4CCCCCC4)oc3nc2c1,-0.434 (inactive)
8,Cn1c(=O)[nH]c(=O)c2c1nc(CN1CCN(c3ccccc3F)CC1)n2CCc1ccccc1,-0.0585 (inactive)
9,CCOC(=O)C1CCN(C(=O)C2CCN(S(=O)(=O)c3c(C)noc3C)CC2)CC1,0.0324 (inactive)
10,CCS(=O)(=O)N1CCC(C(=O)N2CCN(c3ccccc3)CC2)CC1,-0.14 (inactive)
11,CCOC(=O)N1CCC(NC(=O)c2ccc3nc(N4CCOCC4)sc3c2)CC1,0.0825 (inactive)
12,O=C(NCc1ccc(Cl)cc1)c1cc2c(nc3sccn32)s1,-0.593 (inactive)
13,COc1cc(Cl)c(C)cc1NC(=O)CSc1nnc(-c2cccnc2)n1Cc1ccco1,1.15 (inactive)
14,COc1ccc(NC(=O)Nc2cccc3cccnc23)cc1,-0.447 (inactive)
15,Cc1nn(CC(=O)Nc2ccc3c(c2)nc(CN2CCCCC2)n3C)c(=O)c2ccccc12,-0.553 (inactive)
16,CCOC(=O)CSc1nc2sc3c(c2c(=O)[nH]1)CC(C)(C)OC3,1.04 (inactive)
17,CC1CN(c2cc(=O)n(-c3cccc(Br)c3)c(=O)[nH]2)CC(C)O1 (stereo not given),-0.299 (inactive)
18,CCOC(=O)CNC(=O)CSc1nnnn1-c1cc(C)ccc1C,0.408 (inactive)
19,COc1ccc(C2C(C(=O)Nc3ccccc3OC)=C(C)Nc3nnnn32)c(OC)c1 (stereo not given),-0.00786 (inactive)
20,CC(=O)c1c(N2CCOCC2)nc(=S)n(-c2cc(C)ccc2C)c1C,-0.429 (inactive)

row,SMILES,B-score
1,CC1(C)CN=C(N2CCN(c3ncnc4sc5c(c34)CCCC5)CC2)S1,-3.91 (active)
2,CCOC(=O)c1c(NC(=O)CSc2nnc(C)c(=O)[nH]2)sc2c1CCC2,0.293 (inactive)
3,CCOc1ccccc1C(=O)NCCCn1ccnc1,-0.947 (active)
4,COc1ccc(C(=O)NCCc2ccc(S(N)(=O)=O)cc2)cc1OC,-0.216 (inactive)
5,OC(COc1cccc(OCC(O)CN2CCCC2)c1)CN1CCCC1 (stereo not given),-0.0676 (inactive)
6,COc1ccc(CNC(=O)c2cc3c(=O)n4ccccc4nc3n(CC3CCCO3)c2=N)cc1 (stereo not given),-1.29 (inactive)
7,CCc1ccc(-c2nnn(Cc3nn[nH]n3)n2)cc1,0.0832 (inactive)
8,CCOC(=O)C1(C(F)(F)F)N=C(N(C)C)OC(N(C)C)=N1,0.0434 (inactive)
9,Cn1c(-c2ccc(F)cc2)cnc1SCC(=O)NCc1ccco1,0.325 (inactive)
10,Cc1cccn2c(=O)c3cc(C#N)c(=NC(=O)c4cccnc4)n(CC4CCCO4)c3nc12 (stereo not given),-1.9 (active)
11,Cc1coc2c(O)cc3c(c12)OC1(N2CCCCC2)C(=O)NCCCC31 (stereo not given),0.313 (inactive)
12,COc1cc(-c2nc(S(=O)(=O)c3ccc(Cl)cc3)c(N(C)C)o2)cc(OC)c1OC,0 (inactive)
13,Cc1cccc(C)c1NC(=O)N1CC=C(n2c(=O)[nH]c3ccccc32)CC1,0.257 (inactive)
14,CC1CCCC(C)N1CCCNC(=O)c1cc2c(=O)n(C)c3ccccc3c2n1C (stereo not given),-3.75 (active)
15,COc1ccc(OCC(=O)OCCN(C)C)cc1,0.389 (inactive)
16,Cc1ccsc1C(=O)OCC(=O)c1cc(C)n(CC2CCCO2)c1C (stereo not given),-0.425 (inactive)
17,Cn1c(=O)c2c(nc(Br)n2CCSc2nc3ccccc3o2)n(C)c1=O,0.536 (inactive)
18,CCN(CC)C(=O)CCC(=O)Nc1ccc(C(=O)OC)cc1,-0.0517 (inactive)
19,CCOc1ccccc1C1C(C(=O)OC)=CN(C)C=C1C(=O)OC,0.428 (inactive)
20,CC(=O)OC(C)C[N+](C)(C)C (stereo not given),-11.2 (active)

# Reference: PubChem BioAssay AID628 (Vanderbilt High Throughput Screening Facility, 2007)
